In PubChem BioAssay:
Values without a mark were called inactive. For some assays here: Results with a measured potency or affinity are listed apart. The source made the active and inactive calls. Unless noted, how the calls were made is not given here.

Legend:
[1] = antimalarial activity against Dd2 strain (AID 2302;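 active means growth inhibition above 50% at the single 2 µM test dose, taken to imply half-maximal potency below 2 µM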;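 further: 0% = DMSO untreated growth and 100% = chloroquine plus artemisinin killed control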); conditions: P. falciparum Dd2 in RBCs, LDH growth readout, 72 h; at 2 µM; stronger effect = higher value
[2] = human hepatoma cell viability loss – ATP luminescence, cytotoxicity control for P. falciparum antimalarial project, primary screen (AID 2303;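 active means inhibition above 50%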;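 further: 0% = DMSO wells and 100% = digitonin-killed cells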); conditions: HepG2 viability, 24-48 h, at 10 µM, stronger effect = higher value
[3] = biological target: L-lactate dehydrogenase (Plasmodium falciparum (isolate CDC / Honduras)) (UniProt Q27743); assay: PfLDH activity inhibition – cell lysate, 3D7 strain, counter-screen for P. falciparum growth inhibition project (AID 2304);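 further: 0% = vehicle and 100% = reference inhibitor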; conditions: P. falciparum 3D7 crude extract, LDH APAD/NBT absorbance; at 2 µM; stronger effect = higher value
L-lactate dehydrogenase (Plasmodium falciparum (isolate CDC / Honduras)), sequence (Q27743 whole entry, looked up): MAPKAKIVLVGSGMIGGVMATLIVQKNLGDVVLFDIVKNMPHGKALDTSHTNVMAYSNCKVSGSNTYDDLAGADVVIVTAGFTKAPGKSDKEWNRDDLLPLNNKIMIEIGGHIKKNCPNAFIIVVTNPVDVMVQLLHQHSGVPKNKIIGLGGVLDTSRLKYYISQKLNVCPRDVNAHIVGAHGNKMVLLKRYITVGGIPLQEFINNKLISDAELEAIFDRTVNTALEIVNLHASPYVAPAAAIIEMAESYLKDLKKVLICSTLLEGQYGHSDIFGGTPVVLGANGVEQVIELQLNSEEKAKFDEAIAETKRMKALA

[4] = inhibition of 3D7 malaria parasite growth – strain 3D7 (AID 2306);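 further: 0% = DMSO wells and 100% = chloroquine plus artemisinin control wells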; conditions: P. falciparum 3D7 erythrocytic growth, LDH absorbance, 72 h; at 2 µM; stronger effect = higher value
[5] = biological target: Calcium-dependent protein kinase 1 (Plasmodium falciparum (isolate 3D7)) (UniProt P62344); assay: PfCDPK1 kinase inhibitors, biochemical, TCAMS library (AID 1159585; cut-off not given, nearly all actives have IC50 up to about 0.98 µM;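 further: inhibitors leave more ATP so luminescence rises with inhibition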); conditions: recombinant PfCDPK1, Kinase-Glo ATP depletion luminescence
Calcium-dependent protein kinase 1 (Plasmodium falciparum (isolate 3D7)), sequence (P62344 whole entry, looked up): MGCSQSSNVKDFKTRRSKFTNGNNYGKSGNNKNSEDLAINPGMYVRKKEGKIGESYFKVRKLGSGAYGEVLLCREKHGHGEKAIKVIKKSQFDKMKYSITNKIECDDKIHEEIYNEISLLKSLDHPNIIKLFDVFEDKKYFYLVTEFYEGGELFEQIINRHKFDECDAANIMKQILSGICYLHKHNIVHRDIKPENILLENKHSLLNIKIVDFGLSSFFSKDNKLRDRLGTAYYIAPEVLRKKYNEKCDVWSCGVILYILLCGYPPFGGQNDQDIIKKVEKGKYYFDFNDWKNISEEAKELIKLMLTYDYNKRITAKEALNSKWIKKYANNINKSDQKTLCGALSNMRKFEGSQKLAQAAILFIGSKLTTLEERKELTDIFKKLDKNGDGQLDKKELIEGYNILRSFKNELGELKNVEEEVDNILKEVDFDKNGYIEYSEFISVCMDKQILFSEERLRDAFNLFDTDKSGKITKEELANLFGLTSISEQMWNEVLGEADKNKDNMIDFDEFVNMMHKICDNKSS

[6] = biological target: Plasmodium falciparum protein kinase 6 (PK6, PF3D7_1337100) (UniProt Q8IDW1); assay: PfPK6 kinase inhibitors, biochemical, TCAMS library (AID 1159586); conditions: recombinant PfPK6, Kinase-Glo ATP depletion luminescence
Plasmodium falciparum protein kinase 6 (PK6, PF3D7_1337100), sequence (Q8IDW1 1-305): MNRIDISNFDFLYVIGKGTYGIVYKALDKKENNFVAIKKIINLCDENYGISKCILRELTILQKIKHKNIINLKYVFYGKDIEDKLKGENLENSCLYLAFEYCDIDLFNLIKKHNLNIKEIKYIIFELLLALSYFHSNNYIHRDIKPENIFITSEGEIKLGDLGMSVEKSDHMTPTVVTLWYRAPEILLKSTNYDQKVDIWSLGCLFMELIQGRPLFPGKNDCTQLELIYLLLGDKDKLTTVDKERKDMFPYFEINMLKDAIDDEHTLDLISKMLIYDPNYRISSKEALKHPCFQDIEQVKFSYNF

[7] = biological target: Protein kinase 7 (PK7), Plasmodium falciparum 3D7 (PF3D7_0213400) (UniProt Q7YTF7); assay: inhibition of Plasmodium PK7 catalytic activity – biochemical, TCAMS antimalarial set, Kinase-Glo luminescence (AID 1159587); conditions: recombinant PfPK7, Kinase-Glo ATP depletion luminescence
Protein kinase 7 (PK7), Plasmodium falciparum 3D7 (PF3D7_0213400), sequence (Q7YTF7 1-343): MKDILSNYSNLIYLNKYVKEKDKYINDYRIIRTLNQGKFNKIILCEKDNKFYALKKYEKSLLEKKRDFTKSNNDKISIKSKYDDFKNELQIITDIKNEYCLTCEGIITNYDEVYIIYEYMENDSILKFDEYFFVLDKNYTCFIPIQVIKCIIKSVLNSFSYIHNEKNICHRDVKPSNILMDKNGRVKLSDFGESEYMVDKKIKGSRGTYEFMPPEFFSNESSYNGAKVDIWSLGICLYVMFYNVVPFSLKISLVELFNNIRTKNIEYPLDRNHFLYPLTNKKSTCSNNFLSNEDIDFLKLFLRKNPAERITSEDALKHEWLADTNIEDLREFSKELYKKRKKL

[8] = biological target: Calcium-dependent protein kinase 4 (Plasmodium falciparum (isolate 3D7)) (UniProt Q8IBS5); assay: PfCDPK4 kinase inhibitors, biochemical, TCAMS library (AID 1159588; cut-off not given, nearly all actives have IC50 up to about 0.91 µM); conditions: recombinant PfCDPK4, Kinase-Glo ATP depletion luminescence
Calcium-dependent protein kinase 4 (Plasmodium falciparum (isolate 3D7)), sequence (Q8IBS5 whole entry, looked up): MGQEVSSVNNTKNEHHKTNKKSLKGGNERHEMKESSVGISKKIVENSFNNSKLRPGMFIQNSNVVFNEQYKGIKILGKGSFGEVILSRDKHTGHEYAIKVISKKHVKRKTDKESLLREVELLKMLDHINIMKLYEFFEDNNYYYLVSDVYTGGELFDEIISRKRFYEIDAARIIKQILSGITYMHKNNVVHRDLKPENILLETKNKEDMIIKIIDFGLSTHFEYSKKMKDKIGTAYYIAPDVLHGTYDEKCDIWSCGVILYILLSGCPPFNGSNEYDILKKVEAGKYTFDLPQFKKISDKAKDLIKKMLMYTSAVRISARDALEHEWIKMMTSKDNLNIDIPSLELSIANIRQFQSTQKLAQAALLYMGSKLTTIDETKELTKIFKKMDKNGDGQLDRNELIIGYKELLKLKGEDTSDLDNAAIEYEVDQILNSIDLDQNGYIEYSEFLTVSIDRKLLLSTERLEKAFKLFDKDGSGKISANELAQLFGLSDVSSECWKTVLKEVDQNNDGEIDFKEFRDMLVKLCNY

Row | Structure (SMILES) | growth inhibition [1] | inhibition [2] [%] | inhibition [3] [%] | growth inhibition [4] | outcome [5] | outcome [6] | outcome [7] | outcome [8]
1 | Cc1noc(C)c1-c1ccc(C(=C2CCCCCCC2)c2ccc(O)cc2)cc1 | 48% | -6 | 1 | 83% (active) | inactive | inactive | inactive | inactive
2 | CCc1ccc(-c2cnc(N)c3cc(-c4ccnc(N)n4)ccc23)cc1 | 70% (active) | 37 | 0 | 92% (active) | inactive | inactive | inactive | inactive
3 | CN1CCCN(Cc2ccc(-c3ccc(NS(=O)(=O)c4cccc5cccnc45)cc3)cc2)CC1 | 85% (active) | 35 | 5 | 99% (active) | inactive | inactive | inactive | inactive
4 | Fc1ccc(NC(=S)NCCc2ccccc2)cc1 | 0% | -1 | 3 | 99% (active) | inactive | inactive | inactive | inactive
5 | CCCNCc1c(O)ccc2c(CNCCC)c(O)ccc12 | 9% | 24 | -1 | 101% (active) | inactive | inactive | inactive | inactive
6 | COc1ccc(Cn2cncc2CN(CCC(C)C)C(=O)c2ccc(Cl)nc2Cl)cc1 | 61% (active) | 19 | -1 | 87% (active) | inactive | inactive | inactive | inactive
7 | OC1CCCN(Cc2cccc(-c3ccc(-c4nc5ccc(F)cc5[nH]4)cc3)c2)C1 (stereo not given) | 42% | 16 | -4 | 101% (active) | inactive | inactive | inactive | inactive
8 | Cc1cccc(-c2ccc3c(c2)CC(NCc2cccc(-n4ccnc4)c2)C3)c1 (stereo not given) | 49% | 11 | 0 | 101% (active) | inactive | inactive | inactive | inactive
9 | COc1cc(NC(=O)Nc2ccnc3ccccc23)cc(OC)c1 | 34% | 11 | -6 | 98% (active) | inactive | inactive | inactive | inactive
10 | CC(C)C1=CC(=NOS(=O)(=O)c2ccccc2)C=C(C(C)C)C1=O | 74% (active) | 23 | -3 | 92% (active) | inactive | inactive | inactive | inactive
11 | O=C1C(c2ccccc2)=C(Nc2cccc(OC(F)(F)C(F)F)c2)c2ccccc21 | 96% (active) | -5 | 0 | 96% (active) | inactive | inactive | inactive | inactive
12 | OC(COCc1ccc(-c2ccccc2)cc1)CN1CCCCC1 (stereo not given) | 75% (active) | 13 | -1 | 99% (active) | inactive | inactive | inactive | inactive
13 | CCOC(=O)c1c(CNc2ccncc2)n(C)c2cc(Br)c(OC(C)=O)cc12 | 93% (active) | -3 | 5 | 96% (active) | inactive | inactive | inactive | inactive
14 | O=C(Nc1cccc(-c2csc(-c3nc4ccccc4[nH]3)c2)c1)c1cc(=O)c2ccccc2[nH]1 | 39% | 41 | -2 | 98% (active) | inactive | inactive | inactive | inactive
15 | COc1cc(Cc2cnc(N)nc2N)cc(OCCCCCC(=O)O)c1OC | 2% | -16 | -4 | 95% (active) | inactive | inactive | inactive | inactive
16 | CC1CN(c2ccc(NC(=O)c3ccc(F)cc3)cc2)CCN1Cc1cccc(F)c1 (stereo not given) | 76% (active) | 11 | 2 | 81% (active) | inactive | inactive | inactive | inactive
17 | COCc1nc(-c2ccccc2)nc(N2CCN(C(=O)NC(C)C)CC2)c1Cc1ccccc1F | 94% (active) | 35 | -3 | 96% (active) | inactive | inactive | inactive | inactive
18 | COc1ccc(CNCc2cccc(-c3cccc(-c4nc5ccccc5[nH]4)c3)c2)cc1 | 50% (active) | 24 | 1 | 102% (active) | inactive | inactive | inactive | inactive
19 | CCCCOc1cc2c(cc1OCC)C(C=Cc1ccc(Cl)cc1Cl)=NCC2 | 95% (active) | -2 | -1 | 97% (active) | inactive | inactive | inactive | inactive
20 | O=C1OC2(CCN(C(=O)c3ccc(-n4cnnn4)cc3)CC2)CN1Cc1ccc(Cl)c(Cl)c1 | 70% (active) | 11 | -7 | 97% (active) | inactive | inactive | inactive | inactive

Row | Structure (SMILES) | growth inhibition [1] | inhibition [2] [%] | inhibition [3] [%] | growth inhibition [4] | outcome [5] | outcome [6] | outcome [7] | outcome [8]
21 | CC1CCCN(Cc2c(O)ccc3c(=O)c(-c4nc5ccccc5s4)c(N)oc23)C1 (stereo not given) | 99% (active) | 20 | -2 | 100% (active) | inactive | inactive | inactive | inactive
22 | C=C(C)C1CC=C(CN2CCC(N3CCc4cc(NC(=O)c5cc(C)on5)ccc43)C2)CC1 (stereo not given) | 95% (active) | 26 | 0 | 90% (active) | inactive | inactive | inactive | inactive
23 | CC(C)NCc1ccc(-c2ccc(CN3CCCC(c4ccccc4)C3)cc2)c(C(=O)NC2Cc3ccccc3C2)c1 (stereo not given) | 64% (active) | 41 | 3 | 96% (active) | inactive | inactive | inactive | inactive
24 | Cc1cc(C2CCN(CCCCNC(=O)c3ccc(-c4ccc(C(F)(F)F)cc4)cc3)CC2)c(C)cc1OCC(N)=O | 44% | 34 | -7 | 91% (active) | inactive | inactive | inactive | inactive
25 | NC(=O)c1cccc(Nc2nccc(Nc3ccc(Oc4cccc5ccccc45)cc3)n2)c1 | 22% | -10 | 3 | 94% (active) | inactive | inactive | inactive | inactive
26 | COc1cccc(-c2cc3nc4c(c(NCCCn5ccnc5)n3n2)CCCC4)c1 | 66% (active) | 10 | -2 | 100% (active) | inactive | inactive | inactive | inactive
27 | Cn1c(NC(=O)C2CCCN(C(=O)c3ccc(O)c(-c4ccc(Cl)c(Cl)c4)c3)C2)nc2ccccc21 (stereo not given) | 99% (active) | 0 | -3 | 98% (active) | inactive | inactive | inactive | inactive
28 | Cc1cccc2[nH]c(-c3ccc(-c4cccc(NC(=O)Nc5ccccc5)c4)cc3)nc12 | 14% | 18 | 9 | 101% (active) | inactive | inactive | inactive | inactive
29 | CCC[C@@H]1CCN[C@H]([C@H](O)c2ccnc3ccc(OC)cc23)C1 | 69% (active) | -3 | -1 | 99% (active) | inactive | inactive | inactive | inactive
30 | O=[N+]([O-])c1cccc(C=NNc2nc(Nc3ccccc3)nc(Nc3ccccc3)n2)c1 | 55% (active) | 10 | 3 | 99% (active) | inactive | inactive | inactive | inactive
31 | NC1=NC2(CCCCC2)N(Cc2ccc(Cl)c(Cl)c2)C(N)=N1 | 76% (active) | 22 | -3 | 86% (active) | inactive | inactive | inactive | inactive
32 | CC(CO)(CO)NCc1cc2c3ccccc3c(CNC(C)(CO)CO)cc2c2ccccc12 | 98% (active) | 40 | 3 | 96% (active) | inactive | inactive | inactive | inactive
33 | CCN(CCCN1CCCCC1)c1cc(C)nc(Nc2cc(C)ccc2C)n1 | 42% | 34 | 2 | 93% (active) | inactive | inactive | inactive | inactive
34 | CN(C)CCNCc1ccc(-c2ccc(-c3nc4ccccc4[nH]3)s2)cc1 | 100% (active) | -2 | 1 | 101% (active) | inactive | inactive | inactive | inactive
35 | COc1ccc(C(C(=O)NC2CCN(C[C@H](O)c3ccnc4ccc(OC)cc34)CC2)N2CCc3ccccc3C2)cc1 (stereo not given in full) | 30% | 19 | -3 | 96% (active) | inactive | inactive | inactive | inactive
36 | COc1cc(Cl)c(C)cc1N(Cc1ccccc1-c1ccccc1)S(=O)(=O)c1ccc(C(F)(F)F)cc1 | 62% (active) | 23 | -2 | 90% (active) | inactive | inactive | inactive | inactive
37 | CCN(CC)CCCC(C)Nc1ccnc2ccc(-c3ccccc3)cc12 (stereo not given) | 21% | 0 | 2 | 98% (active) | inactive | inactive | inactive | inactive
38 | COc1ccc(NC(=O)[C@H](Cc2ccccc2)Nc2cc(C)nc(NCCc3ccccc3OC)n2)cc1 | 83% (active) | 10 | 3 | 100% (active) | inactive | inactive | inactive | inactive
39 | COc1ccc(C2CCN(CCCCNC(=O)c3ccc(NC(=O)c4ccc(Cl)cc4)cc3)CC2)c(C)c1 | 35% | 22 | 2 | 98% (active) | inactive | inactive | inactive | inactive
40 | O=c1cc(NCCCNCc2scc3c(Cl)cc(C(F)(F)F)nc23)[nH]c2ccccc12 | 21% | 9 | -1 | 99% (active) | inactive | inactive | inactive | inactive
